# PolyA inh: yeast polyadenylation inhibition; S. cerevisiae SKY197-pL101 polyadenylation reporter, beta-gal luminescence; efflux-impaired pdr1/pdr3 knockout yeast; score 100 = 6 SD above DMSO; activity score, % at 12 µM; actives 0.02% (n = 300,000); AID 1875;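 active = lowest replicate activity score at least 50, where 100 means six control SD above control mean; inconclusive = lowest score under 50 but half or more replicates reach 50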;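 also: yeast exposed to compound for 9 h at 30 °C; higher score means more reporter readthrough which indicates perturbed polyadenylation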
# p-CIP stab down: lowers stability of the mouse p/CIP coactivator protein. Q05BA5. F442A p/CIP-EGFP cells, EGFP fluorescence, 16 h. decrease of EGFP signal, % at 10 µM. actives 0.01% (n = 290,000). AID 1984;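 active = EGFP signal decrease of at least 30% at 10 µM or well 3 SD below plate mean, unless failing retest; inactive = the rest, including hits failing retest or dose response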
# Target sequence (Q05BA5 1-1403): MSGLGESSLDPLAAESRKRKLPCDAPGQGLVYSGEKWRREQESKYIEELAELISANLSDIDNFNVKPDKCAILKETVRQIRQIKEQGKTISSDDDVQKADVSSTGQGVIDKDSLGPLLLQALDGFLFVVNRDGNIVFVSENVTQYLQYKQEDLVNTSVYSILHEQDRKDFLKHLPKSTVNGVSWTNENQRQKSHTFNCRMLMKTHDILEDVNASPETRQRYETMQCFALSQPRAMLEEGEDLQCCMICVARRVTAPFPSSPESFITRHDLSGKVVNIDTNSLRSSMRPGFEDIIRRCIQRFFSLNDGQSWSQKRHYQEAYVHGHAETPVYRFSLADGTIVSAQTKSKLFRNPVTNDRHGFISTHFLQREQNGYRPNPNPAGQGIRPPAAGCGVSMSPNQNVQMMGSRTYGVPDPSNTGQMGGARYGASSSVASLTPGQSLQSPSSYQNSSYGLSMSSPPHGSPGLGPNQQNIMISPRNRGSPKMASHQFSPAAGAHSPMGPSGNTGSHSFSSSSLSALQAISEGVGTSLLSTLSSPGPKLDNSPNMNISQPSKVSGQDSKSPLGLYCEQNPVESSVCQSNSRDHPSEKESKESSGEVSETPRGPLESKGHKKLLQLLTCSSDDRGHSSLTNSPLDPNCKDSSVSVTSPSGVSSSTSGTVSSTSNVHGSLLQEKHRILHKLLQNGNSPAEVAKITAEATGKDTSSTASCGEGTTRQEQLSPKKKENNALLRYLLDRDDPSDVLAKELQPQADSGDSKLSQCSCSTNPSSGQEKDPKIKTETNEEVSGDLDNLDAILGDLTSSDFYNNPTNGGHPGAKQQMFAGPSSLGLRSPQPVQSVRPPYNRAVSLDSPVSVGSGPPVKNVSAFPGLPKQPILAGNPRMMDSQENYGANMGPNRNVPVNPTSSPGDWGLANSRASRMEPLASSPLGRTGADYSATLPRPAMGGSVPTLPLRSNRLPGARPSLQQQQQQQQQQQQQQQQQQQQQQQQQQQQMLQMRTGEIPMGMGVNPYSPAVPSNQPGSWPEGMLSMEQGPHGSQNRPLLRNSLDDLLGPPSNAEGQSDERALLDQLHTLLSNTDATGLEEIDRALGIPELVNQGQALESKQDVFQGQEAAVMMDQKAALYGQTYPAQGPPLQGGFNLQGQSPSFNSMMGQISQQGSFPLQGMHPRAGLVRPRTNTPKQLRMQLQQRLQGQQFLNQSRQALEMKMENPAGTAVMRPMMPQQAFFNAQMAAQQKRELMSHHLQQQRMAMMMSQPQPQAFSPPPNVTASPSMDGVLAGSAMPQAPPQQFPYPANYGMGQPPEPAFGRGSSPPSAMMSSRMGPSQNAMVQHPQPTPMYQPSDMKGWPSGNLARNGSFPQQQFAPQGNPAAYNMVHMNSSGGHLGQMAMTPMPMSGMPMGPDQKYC
# Platelet DG rel: modulates dense granule release in human platelets | human platelet-rich plasma, SFLLRN dense granule ATP release, luminescence | inhibition, %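 (compounds screened at 7.5 µM in platelet-rich plasma)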 | actives 0.22% (n = 300,000) | AID 1663;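 active = mean replicate score, as percent of positive control, at or above 50; inconclusive = mean below 50 but at least one replicate at or above 50; inactive = mean and every replicate below 50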
# AHR activator: human AHR activation | P35869 | AID 2796 | actives 2.5% (n = 320,000) | AHR-responsive luciferase reporter cells, luminescence | activation, % at 5 µM; in the data active = activation above about 47%;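 also: 0% = vehicle wells and 100% = reference agonist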
# HIF activator: HIF pathway transcriptional activation; U2OS HRE-luciferase reporter, luminescence; normalized: DMSO 0%, desferrioxamine 100%; activation, % at 7.5 µM (by protocol); actives 0.32% (n = 300,000);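 active = mean activation of at least 10% of the iron chelator positive control signal, with at least half of replicates also reaching 10%; inconclusive = mean and replicate majority disagree about reaching 10%; inactive = mean and most replicates under 10%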
# An asterisk follows results filed as active; ? = inconclusive; nt = no result given. Sampled rows, rich in hits. Any-hit rate of the full collection: about 2.8%.
SMILES,PolyA inh,p-CIP stab down,Platelet DG rel,AHR activator,HIF activator
COc1ccc(CNC(=O)C2CCN(S(=O)(=O)N3CCCCC3)CC2)c(OC)c1,-6,0,1,-1,0
N#C/C(=C/c1ccc(N2CCCCC2)o1)C(=O)Nc1ccc(Cl)cc1,-15,-688,10,8,3
C/C(=C\C=C(C#N)C#N)c1cc(C#N)c(N)o1,59*,-33,15,nt,-1
C=CCNC(=O)NC(=O)COC(=O)/C(C#N)=C/c1ccc(OC)cc1,15,8,6,1,0
COc1ccc(C2C(C#N)=C(C)NC3=C2C(=O)c2ccccc23)cc1 (centres undefined),-17,-3,2,3,0
CCOC(=O)c1c(C)[nH]c(C(=O)OCc2ccc(F)cc2)c1C,-9,8,-5,nt,3
COc1cc(/C=C/c2nc3ccccc3c(=O)[nH]2)cc(OC)c1OC,-13,-12,-1,23,1
c1ccc(-c2csc(Nc3cccnc3)n2)cc1,4,-14,2,31,5
CCOc1ccc(NC(=O)C(Cc2ccccc2)N2C(=O)c3cccc4cccc(c34)C2=O)cc1 (centres undefined),6,-1,4,16,-1
CC(C)COC(=O)Nc1nnc(Cc2ccccc2)s1,-11,-15,-5,12,1
CCn1c(C)nc2cc(C(=O)NNC(=O)CN(C)S(=O)(=O)c3ccc(NC(C)=O)cc3)ccc21,nt,nt,nt,2,nt
C/C(=N\N1CCN(C2c3ccccc3-c3ccccc32)CC1)c1cccnc1,13,-10,-3,4,0
CC(C)OC(=O)c1cccnc1SCc1cc(=O)n2ccccc2n1,-9,-8,9,55*,0
C/C(=N\NC(=O)C1CC1c1ccccc1)c1ccc(C)s1 (centres undefined),-21,-4,3,75*,-1
Cc1ccc(CN2CCC(n3nccc3NC(=O)c3ccccc3C)CC2)o1,-17,8,-15,5,1
CCCCCCC(=O)Nc1nc(C)c(-c2csc(Nc3cc(OC)ccc3OC)n2)s1,-18,6,0,67*,1
O=C(CCc1ccccc1)Nc1ccncc1,0,-14,8,1,0
Cc1occc1C(=O)N/N=C/c1ccc(N(C)C)cc1,11,-11,78*,11,2
CN(CCS(=O)(=O)c1ccc(Cl)cc1)Cc1cccnc1,-11,-11,-14,0,116*
CCOC(=O)c1c(C)nc2c(c1-c1ccc(Cl)cc1)C(=O)CC(C)(C)C2,-17,-7,-13,-2,0
Cc1cc2cc3c(cc2nc1SCC(=O)Nc1nc(C)c(C)s1)OCO3,15,-26,0,92*,-4
CSc1nc2c(c(=O)[nH]1)C(c1ccncc1)C(C(=O)OC(C)C)=C(C)N2 (centres undefined),20,6,12,51*,1
Cc1cc(=O)[nH]c(N/N=C/c2ccccn2)n1,8,-9,4,11,40*
CN1CCN(Cc2cc(COCc3ccccc3)c3cccnc3c2O)CC1,-61,-8,4,1,221*
Cc1ccccc1-n1c(=O)cc(N2CCCCCC2)[nH]c1=O,-8,1,-8,-3,0
SMILES,PolyA inh,p-CIP stab down,Platelet DG rel,AHR activator,HIF activator
COc1ccc(/C=N/NC(=O)c2c(C)nnn2-c2nonc2N)cc1OC,6,-7,-7,-6,-1
CCOc1ccccc1NC(=O)c1ccc(Cl)c(NC(=O)CC(c2ccccc2)c2ccccc2)c1,13,0,-2,80*,-1
O=C(Nc1ccccc1Cl)c1csc(-c2cccnc2)n1,-3,2,-1,48*,2
COc1ccc(NC(=O)c2cc(C(C)C)on2)c(OC)c1,-3,-19,-2,2,4
Cn1c(O)c(C=NCC2CCNCC2)c(=O)n(C)c1=O,5,-2,-11,nt,0
COC(=O)c1cc(S(=O)(=O)N2CCN(Cc3ccccc3)CC2)cn1C,1,4,16,6,0
Cc1ccc(C(=O)Nc2cc(Cl)ccc2OC(=O)c2ccc(C)cc2)cc1,-2,6,2,53*,5
CC(C)C1=CC(=Nc2ccc(S(N)(=O)=O)cc2)C=C(C(C)C)C1=O,18,-2,0,nt,-14
CC(C)Cc1ccc(/C=C/C(=O)NC2CC2)cc1,-1,-13,3,7,2
O=C(CSc1nnc2ccc(-c3ccc(F)cc3)nn12)N1CCOCC1,7,nt,25,0,0
Cc1ccc(C(=O)c2no[n+]([O-])c2C(=O)c2ccc(C)cc2)cc1,100*,14,-1,3,0
c1ccc(-c2noc(-c3ccc4c(c3)OCO4)n2)nc1,6,-3,95*,-7,-3
Cn1ccnc1SCC(=O)n1c2c(c3ccccc31)CCCC2,-16,-4,3,72*,0
CCCn1c2ccccc2c2nc3ccccc3nc21,-28,-7,12,79*,-1
Cc1cc(=O)[nH]c2ccc(S(=O)(=O)NC3CCCCC3)cc12,12,3,63*,-2,0
CSCC[C@H](NC(=O)OC(C)(C)C)C(=O)N1CCC(C(=O)NCC(=O)Nc2ccc(C)cc2)CC1,5,-23,3,0,1
Oc1c(/C=N/c2ccccn2)sc2ccccc12,-3,-13,86*,24,2
Fc1ccccc1NC(=S)N/N=C/c1ccccc1Br,14,2,0,124*,5
CCN(CC)c1ccc(/C=N/N=C(c2ccccc2)c2ccccc2)c(O)c1,-11,-4,10,12,-1
CCOc1ccc(OCC)c(NC(=O)C2CCCN2S(=O)(=O)c2cccc3cccnc23)c1 (centres undefined),8,-3,4,47*,nt
c1ccc(-c2ccc(C3=Nn4c(nnc4-c4cc(-c5ccccc5)n[nH]4)SC3)cc2)cc1,16,-8,-2,31,1
Nc1cccc(C(=O)OCC(=O)Nc2cccc3c2C(=O)c2ccccc2C3=O)c1,17,-5,-1,2,0
Cc1nn(-c2ccccn2)c2nc(-c3cccs3)cc(C(=O)NCc3ccco3)c12,26,5,21,-3,1
COc1ccccc1N/C=C(\C#N)c1nc2ccccc2[nH]1,-10,-2,6,70*,0
O=C(N/N=C\c1ccc(-c2ccccc2[N+](=O)[O-])o1)C1COc2ccccc2O1 (centres undefined),26,2,-4,65*,1
C(=N\Nc1nc2ccccc2[nH]1)/c1cccc2nccnc12,-1,2,5,27,47*
COc1ccc(CNC(=S)N/N=C(\C)c2ccc(OC)cc2)cc1,-23,6,9,9,1
CCOc1ccc(C(=O)N/N=C/c2c(C)[nH]c(=O)[nH]c2=O)cc1,-8,-14,-6,3,0

# Source: PubChem
